Compound activity: PubChem BioAssay, National Center for Advancing Translational Sciences (NCATS)
In the library only some 0.78% were active in any assay of this set; here they are far more common.
GLS inh = blocks human kidney-isoform glutaminase activity. 410,000 compounds, 0.21% hits. Potency, µM (titrated, usually from 45.5 µM), hits mostly inhibitors. GLS enzymatic activity, qHTS titration. O94925
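Enzyme dispensed in phosphate buffer (45 mM, pH 8.2, 0.02% Tween-20), compounds pinned in, then 1 mM L-glutamine solution and the glutamate oxidase–HRP–Amplex Red mix added; fluorescence read immediately and again after 30 min at room temperature.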
CCT chaperon mod = cytosolic chaperonin activity modulation; 360,000 compounds, 0.3% hits; purified chaperonin ATPase assay, HTRF ADP detection, 30 min; activity change, % (no concentration beside the values), hits read low; AID 651819; in the data active means activity change below about -30%
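TRiC (40 or 20 nM final, by batch activity) in 30 mM Tris pH 7.4, 100 mM KCl, 5 mM MgCl2, 1 mM DTT was treated with compound at 76 uM single dose, then 10 uM ATP, 30 min at 37 °C. ADP was read by HTRF Transcreener.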
PINK1 expr mod = PINK1 expression modulation. PINK1 immunofluorescence, high-content cytometry, 24 h. Potency, µM (highest dose often 76.6 µM), hits mostly activators. 410,000 compounds, 0.2% hits. AID 624263; active means well fitted activation curve with a large enough effect; inconclusive means small, poorly fitted or top-dose-only effect; cell line not stated here; further: nearly all actives have a fitted effect of over 65% in size
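Measures PINK1 amount and localization on or inside mitochondria by immunofluorescence. Stable cells get compounds at 5 concentrations for 24 hours before fixation and staining; CCCP controls included.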
Tb PGK inh = blocks T. brucei phosphoglycerate kinase; P07378; PGK/GAPDH coupled, Kinase-Glo luminescence, 60 min; Potency, µM (top dose mostly 57.5 µM), hits mostly inhibitors; 380,000 compounds, 0.043% hits; AID 602233; further: nearly all actives have a fitted effect of over 60% in size
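Luminescent ATP detection (Kinase-Glo Plus) follows a 60-minute room-temperature incubation, with wells lacking PGK as controls. Buffer: 100 mM TEA (pH 7.6), 5 mM MgCl2, 0.01% Tween-20. Coupling enzyme GAPDH (100 nM final) supplies unstable 1,3-BPG in-well.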
PI4K2A block = PI4K2A (human) kinase inhibition; purified PI4K2A, ADP-Glo luminescence, 1 h; hits give low values; activity change, negative = inhibition, % at 76.9 µM; 420,000 compounds, 0.13% hits; in the data active means activity change below about -50%; inconclusive means mostly about -30% to -49%
Target sequence (Q9BTU6 whole entry, looked up): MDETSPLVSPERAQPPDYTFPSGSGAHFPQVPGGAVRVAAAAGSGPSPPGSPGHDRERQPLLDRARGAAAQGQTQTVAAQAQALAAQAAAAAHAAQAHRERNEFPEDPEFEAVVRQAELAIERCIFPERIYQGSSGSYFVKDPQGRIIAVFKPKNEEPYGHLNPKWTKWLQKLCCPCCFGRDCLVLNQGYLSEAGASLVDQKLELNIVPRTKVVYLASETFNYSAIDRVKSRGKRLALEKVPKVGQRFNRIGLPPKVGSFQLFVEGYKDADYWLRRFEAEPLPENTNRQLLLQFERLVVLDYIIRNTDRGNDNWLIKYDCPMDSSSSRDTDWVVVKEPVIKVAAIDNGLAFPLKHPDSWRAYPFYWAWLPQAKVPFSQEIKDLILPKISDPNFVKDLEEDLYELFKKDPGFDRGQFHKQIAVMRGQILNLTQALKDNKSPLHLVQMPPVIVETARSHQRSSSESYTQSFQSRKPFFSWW
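ADP-Glo luminescence measured ADP generated by PI4K2A enzyme (4 ug/mL before mixing) with 1.2 mM PI substrate (pre-mix) and 300 microM ATP (pre-mix). Tris pH7.5 buffer with MgCl2, Triton X-100; 1 h reaction at ambient temperature.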
Hits are given with their value; - = inactive; ? = inconclusive; . = no result shown; [ ] = dose if it differs, or a comment. Unless noted, the call rests on the fitted dose curve; in most records, active means well fitted curve in the direction sought with a large enough effect; inconclusive means small, poorly fitted or top-dose-only effect, or another doubt; inactive means no such curve, though single readings can be large; an effect the other way counts as inactive or inconclusive.

SMILES | GLS inh | CCT chaperon mod | PINK1 expr mod | Tb PGK inh | PI4K2A block
Cc1nc(NC(=O)c2ccco2)sc1C(=O)O | - | - | - | ? | -67
Cc1c(C(=O)c2ccccc2)c2ccccn2c1CCc1ccccn1 | - | -70 | - | - | -
COC(=O)c1cn([C@@H]2C[C@@H](C(=O)Nc3cccc(SC)c3)N(C3CCCCCC3)C2)nn1 | . | . | - | . | .
O=C(O)c1cc(Cl)c2c(c1)OCO2 | 20µM | -61.0 | - | - | -
COc1ccc(Cc2n[nH]c(=S)n2NC(=O)Nc2ccc(Cl)c(Cl)c2)cc1 | - | - | 40µM | - | -
COC(=O)c1cc(S(=O)(=O)Nc2nn(C)c3ccccc23)oc1C | - | -43 | - | - | -
COc1ccc2c(c1)CCc1cnc(-n3ncc(C(=O)N(C)CCc4ccccn4)c3C)nc1-2 | . | . | - | . | .
O=C(CC(c1ccccc1)C1CCCCC1=O)c1ccco1 (centres undefined) | - | - | - | - | -
O=C(NCc1ccco1)c1cc2ccc(O)cc2oc1=O | - | - | - | ? | -76
COc1ccccc1Nc1nc(N)nc(CN2CCN(c3ccccc3F)CC2)n1 | - | - | - | - | -
CCCCNc1nc2c(c(=O)n(Cc3ccc(Cl)cc3)c(=O)n2C)n1C | - | . | - | - | -
NC(=O)C1(C(N)=O)OC1c1ccc(Cl)c(Cl)c1 (centres undefined) | - | -57 | - | - | -
COc1ccc(-c2cc(C(F)(F)F)c(C#N)c(SCC(=O)Nc3ccccc3C#N)n2)cc1 | - | -45 | ? | - | -
COc1ccc(C(C(=O)NC2CCCC2)N(C(=O)c2snc(-c3ccc(F)cc3)c2N)c2ccccc2)cc1 (centres undefined) | - | - | 13µM | - | -
CC(C)N1CCc2c(sc(N)c2C#N)C1 | 14µM | - | 2.8µM | - | -
Cc1ccc(NC(=O)c2ccccc2NS(=O)(=O)c2ccc(Cl)s2)cc1 | - | - | 20µM | - | -
COC(=O)c1c(OCc2cccnc2)cc(=O)n2c1CCN(C(=O)c1ccc(OC)c(F)c1)CC2 | . | . | - | . | .
Cc1cc(CNC(=O)c2cnn(-c3nccc(-c4ccc5c(c4)OCO5)n3)c2C2CC2)on1 | . | . | - | . | .
O=[S@]1Oc2ccccc2-c2ccccc21 | - | -71 | - | - | -
COc1ccc2c(c1)-c1nc(-n3ncc(C(=O)N(C)CCO)c3C3CC3)ncc1CC2 | . | . | - | . | .
CC(C)(C)c1ccccc1OCCCCN1CCCC1 | - | - | - | - | -
CCCC(=O)Nc1ccc(O)c(C(C)=O)c1 | . | . | . | . | -
Cn1c(=O)n(C)c2cc([N+](=O)[O-])c(N3CCN(S(=O)(=O)c4ccc5ccccc5c4)CC3)cc21 | - | - | - | - | -
COc1cc(=O)n2c(c1C(=O)NCc1ccco1)CCN(Cc1ccc(F)cc1Cl)CC2 | . | . | - | . | .
Cc1nn(-c2nc3ccccc3[nH]2)c(=O)c2ccccc12 | - | - | - | ? | -81.4
SMILES | GLS inh | CCT chaperon mod | PINK1 expr mod | Tb PGK inh | PI4K2A block
CS(=O)(=O)Nc1cc(C(=O)N2CCNC(=O)C2)c2c(c1)ncn2CCc1ccccc1 | . | . | - | . | .
COCCn1c(=O)c(-c2cccc(C#N)c2)nc2cnc(Nc3ccccc3)nc21 | . | . | 25µM | . | .
NC1=NC(=O)/C(=C/c2c(OS(=O)(=O)c3ccc(Cl)cc3)ccc3ccccc23)S1 | - | - | 13µM | - | -
Cc1cc(C)n(CC(=O)N2CCC(n3c(C(C)C)nc4cccnc43)CC2)n1 | . | . | - | . | .
Cn1c(NCc2cccnc2)nc2c1c(=O)n(Cc1ccccc1F)c(=O)n2C | ? | - | - | - | -
Cc1c(N)nc([C@@H](CC(N)=O)NC[C@H](N)C(N)=O)nc1C(=O)N[C@H](C(=O)N[C@@H](C)[C@@H](O)[C@@H](C)C(=O)N[C@H](C(=O)NCCc1nc(-c2nc(C(=O)NCCCN[C@H](C)c3ccccc3)cs2)cs1)[C@H](C)O)[C@@H](O[C@H]1O[C@@H](CO)[C@H](O)[C@@H](O)[C@H]1O[C@H]1O[C@@H](CO)[C@@H](O)[C@H](OC(N)=O)[C@H]1O)c1cnc[nH]1 | - | . | . | . | .
CCN1CCS/C1=C\C=C\C1=[N+](CC)CCS1 | - | - | 14µM | - | -
Cc1cc(F)ccc1S(=O)(=O)Nc1ccccc1C(=O)Nc1ccccc1-c1nc2ccccc2[nH]1 | - | - | 45µM | - | -
COc1cc(C(=O)Nc2ccc(N(C)C)cc2)cc(OC)c1OC | - | - | 11.2µM | - | -
COc1ccc(NC(=O)c2cccc(S(=O)(=O)Nc3ccc(Br)cc3)c2)cn1 | - | - | 14µM | - | -
Cc1ccc(NC2C(=O)NC(=O)NC2=O)cc1 | - | - | - | - | -59
O=C(Nc1ccc(N2CCCCC2)cc1)c1ccccn1 | - | - | - | ? | -65.3
CC(C)C1Nc2ccc(C(=O)O)cc2C2C=CCC21 (centres undefined) | - | - | - | - | -
CCC1C(=O)NCCN1Cc1ccc2c(c1)CN(Cc1ccc(OC)c(OC)c1)CCO2 (centres undefined) | . | . | - | . | .
COc1ccc(NS(=O)(=O)c2ccc(-c3cnc(C4CC4)o3)cc2)cc1OC | - | -66 | - | - | -
COc1cc(C(C#N)N2CCC(c3ccccc3)=N2)ccc1O (centres undefined) | 10µM | - | - | - | -
Cc1ncc2c(c1CNC(=O)c1ccc3c(c1)OCO3)CCN(C(=O)/C=C/c1ccc(Cl)cc1)C2 | . | . | - | . | .
O=C(CCC1CCCC1)N1CCN(C(=O)COc2ccccc2)CC1 | - | - | - | - | -
Cc1nc(CN2CCN(C(=O)CC3(c4ccccc4Cl)CC(=O)N(C)C3=O)CC2)cs1 (centres undefined) | . | . | - | . | .
CCOc1ccc2c(ccc(/C=C/c3cc(C)c4cccnc4c3O)[n+]2C)c1 | - | - | ? | ? | -58
Cc1cc(N2CCOCC2)c2c(N)cc(C)c(C)c2n1 | - | - | - | - | -
O=C(O)c1cc2c(ccc3ccccc32)o1 | - | - | - | . | -
CCCCCCCCCCCCCCCC(=O)O[C@H]1[C@@H](O)[C@@H](O)[C@@H]([C@H](NC(=O)[C@@H]2C[C@@H](CCC)CN2C)[C@H](C)Cl)O[C@@H]1SC | - | . | . | . | .
CCC1CN(CCNC(=O)C2CCCCN2C)Cc2cc(OC)ccc2O1 (centres undefined) | . | . | - | . | .
CC(NC(=O)c1cccnc1)c1nnc2n1CCN(Cc1ccc(-c3ccccc3Cl)o1)CC2 (centres undefined) | . | . | - | . | .
SMILES | GLS inh | CCT chaperon mod | PINK1 expr mod | Tb PGK inh | PI4K2A block
Nc1ccc(N2CCCCC2)c2nonc12 | - | - | - | ? | -54
Cn1c(NCCO)nc2c1c(=O)n(Cc1ccccc1Cl)c(=O)n2C | 5µM | . | - | - | -
COc1ccc(NC(=O)CSc2nc(NS(=O)(=O)c3ccccc3)cc(=O)[nH]2)cc1 | - | - | - | ? | -53
COc1ccc2[nH]c3c(NCCN(C(C)C)C(C)C)ncnc3c2c1 | - | -52.3 | - | - | -
CC1=NN(c2ccc(C(=O)O)c(N)c2)C(=O)C1 | ? | - | - | ? | ?
CSc1ncccc1C(=O)NCC1Cc2cc(-c3cnccn3)ccc2O1 (centres undefined) | . | . | - | . | .
